Experimental data as given in PubChem BioAssay.
Unmarked numbers belong to inactive results. Calls of active or inactive are those of the source.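 The calls were made as follows: active = z-score of at least 1.8 in each of two replicates, scored against plate mean and spread of sample wells; inactive = the rest.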

assay: viability rescue of complex I mutant cybrids, primary screen, cell-based, galactose medium, ATP luminescence (AID 1645843); conditions: complex I mutant cybrid cells, 72 h, stronger effect = higher value;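 also: positive z means more ATP and so rescue of galactose-driven cybrid death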

Structure (SMILES) | z-score
Cc1nn(C)cc1-c1ccnc(NC(CC(C)(C)C)c2cccnc2)n1 (stereo not given) | 1.75
Cc1nsc(NC(=O)N2CCCC(C)(CO)C2)n1 (stereo not given) | -0.515
CC(C)Cc1cn(C2CCN(C3CCCCCC3)CC2)nn1 | -0.565
Cc1nc2cc(C(=O)N3CCN(C)C(=O)C3)ccc2s1 | -0.24
CCC1CN(C(=O)c2cc(-c3cnn(C)c3)nc3c(C)cccc23)CCN1C (stereo not given) | -0.31
CC1(C)CCN(C(=O)c2cc(-c3cnc(C4CC4)nc3)nc3cc(F)ccc23)C1 | -0.56
CCCCn1nnnc1NC(=O)NC1CCN(Cc2ccncc2)CC1 | -0.755
CCCN1CCC(NCC(CC)(CC)CCC#N)CC1 | -0.565
COc1ccc(CN2CCN(c3nccc(-c4c(C)nn(C)c4C)n3)CC2=O)cc1 | 1.14
CCn1cc(-c2cc(C(=O)N3CCN(C)C(=O)C3C)c3ccc(C)cc3n2)cn1 (stereo not given) | -0.19
CCCCc1ncc(-c2nc3ccc(C)cc3c(C(=O)N(C)CC)c2C)cn1 | -0.54
C=C1C(C)(C)[C@H]2CC[C@]1(C(=O)N1CCC(n3cc(CC(C)C)nn3)CC1)C2 | -0.52
Cc1ccccc1C1CCCN(C(=O)CCC(C)C)C1 (stereo not given) | -0.255
CCN(C)Cc1ccc(-c2nc(C(F)(F)F)c(C)c(=O)[nH]2)cc1 | 0.97
Cc1cnc(CN(C)Cc2ccc(-c3nc(C(F)(F)F)c(C)c(=O)[nH]3)cc2)[nH]1 | -0.58
CCCc1cn(CC2CCN(C(=O)[C@@H](N)[C@@H](C)CC)CC2)nn1 | -0.24
Cc1cc(CN2CCN(C)C(CCO)C2)c2cccc(C)c2n1 (stereo not given) | -0.035
CN1CCN(c2ccc3cc(Cl)ccc3n2)CC1=O | -0.56
Cn1ncc2[nH]c(-c3cc(F)ccc3-n3cccn3)nc21 | -0.56
Cc1cccc(CN(C)Cc2ccc(-c3nc(C(F)(F)F)c(C)c(=O)[nH]3)cc2)n1 | 0.78

Structure (SMILES) | z-score
Cc1nc(CN(C)C2CCN(c3ccc(-n4cccn4)cc3)CC2)cs1 | 0.655
CCCCCC(=O)N1CCC(n2cc(C3CCCCC3)nn2)CC1 | -0.415
CCC1(CC)CC1C(=O)N1CCCCC1CCn1ccnc1C (stereo not given) | -0.475
CC(=O)c1ccccc1-c1ccc2ccccc2n1 | -0.515
O=C(C1CCCCCC1)N1CCC(n2cc(C3CC3)nn2)CC1 | -0.53
C=C1C2(C(=O)N3CCC(c4ccc(F)cc4)C3)CCC(C2)C1(C)C (stereo not given) | 0.91
NC(=O)NCc1cn(CC2CCN(C(=O)CC3CCCCCC3)CC2)nn1 | -0.605
CCCC(C)CN(CC)C1CCS(=O)(=O)C1 (stereo not given) | -0.55
COc1cc(N2CCN(Cc3ccc(F)cc3)C(=O)C2)ncn1 | -0.36
O=C(C1CCCCCC1)N1CCC(n2cc(C3CCCCC3)nn2)CC1 | 2.69 (active)
CCC(CC)CN1CCC(N2CCSCC2)CC1 | -0.55
Cc1ccc2nc(-c3cnc(CCC(C)C)nc3)c(C)c(C(=O)N(C)C)c2c1 | -0.51
O=C(Cn1ccc(-c2cccnc2)n1)Nc1ccnn1Cc1cccs1 | -0.545
CN(Cc1nc(-c2cccnc2)no1)C(=O)c1nc2ccccc2s1 | 0.26
Cc1nc(C(=O)N(Cc2cccnc2)Cc2ccc3c(c2)OCO3)cs1 | -0.675
Cn1cc(-c2ccccc2OC2(C(=O)O)CCSCC2)cn1 | 1.44
c1ccc(CC2CCN(C3CCSC3)CC2)cc1 (stereo not given) | -0.3
Cc1ccn2cc(C(=O)N(CC(C)C)CC(C)C)nc2c1 | -0.515
CCCC(C)c1nc2c(cnn2C(C)C(C)C)[nH]1 (stereo not given) | -1.01
COc1cc(F)c(C(=O)N(C)CC2CCCCN2C)c(F)c1 (stereo not given) | -0.575
